Assay results: the supplement of paper PMC3334620
The full ranking holds about 33,000 sequences; the median of “E-score (-0.5 to 0.5)” is about -0.012, and the highest 2% start at about 0.27. This excerpt belongs to a sample that is enriched for the highest values.

What follows are sequences tested against T1, Vhr1 (UniProt P40522) (assay: PBM E-score (8-mer binding enrichment) (E-score (-0.5 to 0.5)); higher = stronger / more preferred TF binding). Conditions: protein concentration: 200 nM; construct: GST-full length.
T1 sequence: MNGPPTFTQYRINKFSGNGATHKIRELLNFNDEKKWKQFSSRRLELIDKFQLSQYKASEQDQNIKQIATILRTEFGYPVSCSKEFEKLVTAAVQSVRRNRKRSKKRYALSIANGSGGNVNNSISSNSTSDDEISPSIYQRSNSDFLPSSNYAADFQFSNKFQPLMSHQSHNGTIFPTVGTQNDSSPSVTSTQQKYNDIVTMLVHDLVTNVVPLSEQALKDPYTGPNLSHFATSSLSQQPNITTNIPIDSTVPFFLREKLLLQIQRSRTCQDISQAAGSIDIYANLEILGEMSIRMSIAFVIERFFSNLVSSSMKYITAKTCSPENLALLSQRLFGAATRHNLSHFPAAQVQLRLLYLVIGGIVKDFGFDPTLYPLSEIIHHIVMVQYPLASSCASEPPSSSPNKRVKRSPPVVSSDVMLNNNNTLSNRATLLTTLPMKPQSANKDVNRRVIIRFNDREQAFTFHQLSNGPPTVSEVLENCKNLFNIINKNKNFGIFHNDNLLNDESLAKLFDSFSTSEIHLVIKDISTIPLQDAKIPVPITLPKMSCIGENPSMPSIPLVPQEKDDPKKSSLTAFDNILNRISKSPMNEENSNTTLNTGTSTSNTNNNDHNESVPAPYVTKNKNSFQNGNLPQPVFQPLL
Protocol: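 Universal 'all 10-mer' protein binding microarrays (Agilent AMADID 015681) probed with GST-tagged S. cerevisiae TFs (full-length or DBD) made by in vitro transcription/translation (PURExpress), about 100-200 nM. Bound TF was detected with fluorescent anti-GST. Each ungapped 8-mer (which stands for itself and its reverse complement) is scored by the PBM enrichment score (E-score), a modified Wilcoxon-Mann-Whitney statistic from -0.5 to +0.5, computed with the Universal PBM Analysis Suite. Scale: above 0.35 generally sequence-specific binding.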

Sequence	PBM E-score
AATTGAGA	-0.0698
ACTTGTTG	-0.0998
ACCGCGCT	0.0474
CCGACTTC	-0.223
GACCCATA	0.251
ATGCAGTA	0.0873
CTCGTGAC	0.273
CTTGGCCA	-0.0546
GATGACAA	-0.00976
ATAGTGTC	0.13
ACCCATAC	0.222
AGGGGGCA	-0.151
ATTTTGGG	-0.177
ACGATTAC	0.161
CAAGCTCG	0.0842
CAGAGTCC	0.0441
AGTCGCTC	0.237
CACTAGAC	0.0875
AAGCTGCA	-0.00033
CGTGAGCC	0.0956
GCTCCGAC	0.0683
CCGAGTCA	0.451
ATATTATG	0.324
ATATTGGG	-0.038
GATGAATC	0.249
AGTATATC	0.0944

Sequence	PBM E-score
CTACCTCC	0.241
GAGTCAGA	0.447
CCATTCAA	0.0103
TAGTCATA	0.356
AGCAGTCA	0.256
CACCTACC	-0.125
AGGCAAGG	-0.292
AGTACACG	0.0779
GAATCAGC	0.307
ATGCATGA	0.165
ACCTGACC	0.11
CTCCCCCC	-0.0954
AAACAAGA	0.121
ACCACCCG	-0.0147
CAGTATCC	0.124
CCCGACTC	0.426
CACTCACC	0.206
GTGGACCA	0.0132
GATTGACA	0.0916
ACTCCCTA	0.063
AAGATCAG	0.0101
AACTCAGC	-0.023
CCAAATCG	-0.166
GGTATGAC	0.231
CTAGTCAC	0.34
GCTGTCAA	-0.125

Sequence	PBM E-score
AATTTAGT	0.256
AAATAGTC	0.0418
AGGACTCC	0.129
CCCATGGG	0.285
CGCGACCC	0.153
GAGTCGTA	0.405
ATAATCAG	0.0967
GGACTAAA	-0.248
TCGAATCA	0.253
CTTGCAAC	0.0737
GTCCTTAA	-0.00154
AAGCTCCA	0.111
CGTGAGTA	0.21
CTGTGTGC	0.177
AATCATTG	0.283
AAGGCAGC	-0.132
CGACTCAC	0.448
TCGTCGCA	0.111
AATGCTAT	-0.0368
CCCGCCCG	0.259
CAACAATC	0.273
AAGGCTCC	-0.172
ACCCACCT	0.0548
ACGACTAA	0.194
CCATCATA	0.0955
TGATAGCA	0.194

Sequence	PBM E-score
AGTCATGC	0.443
ATGGATCC	0.144
ATATATAC	0.285
AAAGGTGC	-0.162
GCTGGTAA	-0.148
CGGGTCAG	0.204
CACGACTC	0.378
AGCTGTAC	0.016
TCATATGA	0.381
CGAAGTGC	-0.107
TACGCCAA	-0.241
GGAATGCA	0.0844
CCCCGCTA	-0.0924
ATTACTCC	0.0722
CCGACTCC	0.45
AACTATGA	0.22
ACGTGACG	-0.137
CGTCCCAC	0.0371
AACCGCCC	0.0139
CTGATTAC	0.278
GTGGCTTA	-0.111
AGACTTGC	-0.249
GCAAAATA	0.00706
TGGTCTAA	-0.0689
GCCCCTCA	-0.0991
GGTCACTA	-0.0218

Sequence	PBM E-score
GACTTGTA	0.0565
TTTATAAA	-0.0811
GAGAGTCA	0.43
AGTAGTTG	0.29
AACTCGCA	-0.0141
CTAGATGC	0.00921
AGCCATGG	0.281
TCCCTGCA	0.0302
AACGAGCA	-0.0591
ACTCATGG	0.317
CGCACCAA	0.143
AAAGGCGC	-0.0831
CAGGGTCG	0.025
ACGTCCAT	-0.123
ACATAGAC	0.0646
AGATTGGA	-0.0483
ATTTGACA	-0.00873
CGCGGGGA	0.292
CATGAGTA	0.225
CGTCATGA	0.267
CCGAGTCG	0.336
ATAGACGG	0.00408
CACCCGAC	0.0689
AGAACTTC	-0.182
CTAAAACA	-0.0504
AGAATAGG	0.026

Sequence	PBM E-score
TACCGTCA	-0.0775
GAATTAGA	-0.172
CTGATTTA	0.00054
CGCCCGAC	0.342
ACAGCACG	0.118
ATAGGAAG	0.0182
CATGTTCG	0.0242
CAGTCGGC	0.0497
TTACCTAA	-0.0877
ATGATTCG	0.412
ATGATGAG	0.196
ATGGAGTG	-0.0367
AGTCAACA	0.19
CGGGTGAC	0.143
GAGTCGCA	0.391
CTGGACCC	-0.213
ACGTGACT	0.41
CCAATTCC	-0.0792
CCTCACAA	0.115
TGGACACA	0.0645
GGTCAGCA	0.15
CCGGTGGC	-0.0116
GAGCGACC	-0.162
GCGAGTCC	0.22
AATAGCAC	-0.026
CCTATTAG	-0.167

Sequence	PBM E-score
CCACACAC	0.143
CCATTGGG	-0.18
TAACACGA	0.212
GTGCGATA	0.0799
CACTCACA	0.264
AGCGCATA	-0.0303
CCCGCGGG	0.102
AACTCATC	0.209
CATGTATC	0.18
AGATGACT	0.435
CGACCCAA	0.14
CTGATTGA	0.177
CACAATGA	0.286
CATCATAA	0.133
AATCTAGC	-0.218
AGGGTCGA	0.158
AGAAATCT	-0.217
ACCCGCCC	0.428
AAGAAAGT	-0.0406
TAATCATA	0.314
AGAGTTTG	0.0245
GCTACTCA	0.271
CGTCACAA	-0.0394
TAAGCCTA	-0.259
CATAACGA	0.0162
CAGGGTGA	0.114

Sequence	PBM E-score
ATTCGGCG	-0.00502
AGAGGCTG	-0.116
GTCATCGA	0.205
AATGCTGA	0.027
CCCATGAG	0.227
TGGATCCA	-0.0454
ACTCGCCT	0.0445
AGTCATGA	0.466
AGGACTGA	-0.143
AACTCAGA	0.0696
CTACTCCA	-0.0498
AAGTCAGA	0.0614
CCTCACAG	0.0151
AGAGCCCT	-0.165
AATAAAGC	-0.176
TAAAGCAA	-0.0681
CAGTCATA	0.291
CCACGTCA	-0.165
AACCAGGA	-0.00068
ACTTATAT	0.199
AGGTGACA	0.0488
CAAGGGCC	-0.201
GCTGAGTA	0.0378
CAACGCTA	-0.125
GGAGTCCA	0.163
ATGGTATG	0.00124

Sequence	PBM E-score
AGTCAAGC	0.00212
CAGGGGCC	-0.184
TCTTAACA	-0.0919
GGCCAGAA	-0.00605
CATCATCA	-0.0217
ACCAACAT	0.157
CTGGGCTC	-0.135
GCACAGAA	-0.0823
CTGGTTCC	0.0593
AAGATTAC	-0.0671
AACCCATT	0.0791
GCATGCGA	0.159
GATGCTGA	0.0169
AAGTTCGG	-0.155
ACAATCAT	0.231
GATTCGCA	0.276
ACTACAAT	0.277
GCGAAGAA	-0.191
AAACGCAC	0.142
GACTCCTC	0.4
CTCACTGC	-0.102
TAGTCAGA	0.258
ACCACATA	0.125
CAAGAGCG	0.0553
ACACTTCG	0.0579
GGGAGTAA	0.0449

Sequence	PBM E-score
AGTCGCAC	0.296
AGGGTCAG	-0.161
AGAACGAC	0.00162
CCACTCAG	0.0902
CCCGACTA	0.206
ACTGACTG	0.0572
CCGATCAC	0.0847
CCCATTCG	0.00579
AATTGAGG	-0.233
TCGCTGAA	0.0432
AACTTTTG	-0.205
ATCAGACC	0.0881
GGTGATTA	0.285
CGACTACC	0.22
AGTCATAC	0.407
AAGTCGAC	0.17
AAGAGTCC	-0.149
AAGTCAAA	0.00983
ATGGCTTC	0.00791
ACTCGCGC	0.273
ACACAGCT	0.127
TAGGTTGA	0.0773
CTATGATC	0.112
TGTCGGAA	0.0453
AACAGACT	0.0598
ACTCCGAT	0.1

Sequence	PBM E-score
CTCACCAA	0.265
CGCGGCTC	0.278
CCGCCAAC	0.163
AACTCACA	0.202
GGCGCGAC	0.275
AGTCAACG	0.278
CCCAGCAG	0.0474
CTCACCGA	0.183
AGGATGAT	0.309
ACTCATGA	0.369
ATTGTGGG	0.156
ACTTAGAC	-0.127
CCGGAGTC	0.421
CGAAAGCA	-0.046
CATATCAG	-0.0382
ATACTCAT	0.277
CAAGGCAC	-0.0306
CCATATCG	0.245
GCCCATGA	0.262
ACTGACTC	0.421
CACGGTGA	0.106
AATGAGCC	-0.00477
AACCGCGA	0.278
TAATGGCA	-0.00432
CAAATTGA	-0.124
ACACGGAA	-0.0284

Sequence	PBM E-score
ACGACTCG	0.327
ATCACCCC	0.199
AACGACGC	-0.0318
ATGTAGTC	0.286
CAAATCAA	0.0775
ACAGCTGG	-0.119
AATCAATC	0.186
AATGATCA	0.0798
CACAGCCC	-0.0755
CCAGTCCG	-0.0813
ATTGATTC	0.171
CAACTTGG	0.0538
AGGGGCGG	0.348
ACATGTGG	0.278
AGCCATTC	-0.00524
TGACAGCA	0.127
ATCATGAA	0.118
AGTCAGCC	0.402
GTACATAC	0.119
GCGGTCAC	-0.00992
CATGAGAC	0.274
CATGAGCA	0.125
ACTTAGGA	-0.198
ATGACCCC	0.211
GTGTGTTA	0.278
ATGAGTAC	0.347

Sequence	PBM E-score
ACACACAG	0.353
AGTAAATC	0.0723
ATTCATTC	0.165
GGAGATCC	-0.0359
CAACCCGC	0.272
GTTTATAA	-0.168
ACCTTGAT	0.0042
CAGGACAC	0.135
GCGCTAAA	-0.142
AAGAGTTG	-0.154
CAAGACTC	0.295
ACGAAGCA	0.00046
CGAACCAG	0.0659
TATATTCA	0.0779
CGGCGTGA	0.142
AACCAATG	0.209
CATGAGAG	0.147
GCAGGCCA	0.117
CATCATGC	0.201
TCGACCCA	0.166
GCCCCCCA	-0.244
GGTGAGTA	0.282
CAAGCGTG	-0.00913
CAGTCGGA	0.0502
CTGGGTGA	0.275
AGTATGAC	0.311

Sequence	PBM E-score
CTGCAGAA	0.0335
ATGAGTGG	0.162
GGAATCAC	0.388
CATGGTAA	-0.0174
CCACTCCA	0.0742
ATCAGGTA	0.193
GCAAGTAC	-0.109
ACTCAACA	0.289
GGCAAGAC	-0.138
AAGTCATG	0.41
GCTGACCC	0.0256
CTGTATCA	-0.0153
CATATCAA	0.278
CTCGACTC	0.19
CGCTGTTA	-0.0856
GTCACGTA	0.13
CTCGCGAC	0.242
